# Source: paper PMC12864922, “TDP-43 directly inhibits mRNA accumulation in neurites through modulation of mRNA stability”
# In all, about 9,900 sequences were measured (“r (bound/input frequency ratio)”: median about 0.7, highest 2% from about 6.5 on). Many of the other results were omitted from the sample, so the highest values are more common in it than they were.
# B1: ENSMUSG00000043670.63|Diras1 (ssRNA)
# RNA: GGGAGUUCUACAGUCCGACGAUCGCUUCGAUAUCCGCAUGCUAAGACCUCUCCCUCUAUAUCUCUUUGCUCCCCCACCCCCAUUCUAUCUGCACCCCACAACCACACACUGGAGGUUUGAUCCCUGUGGAUCUGAAAACAGGGACCUGGCUAAGGAACUGCUCAUCCCAGUCAGGCCCAGAGAGGUUACCUUGCCUCUCCAUCUCUGUCCCUGUGUGCCCAGCCAUGCCCACUGUCCCUGUCCCUCACAUUCUAUCACUGUGACCUCUGGGGAGUGCCCAUUGACCUCAUCUUCCUUCACUAACUCUUGCGGUCGCACUAGUGUGGAAUUCUCGGGUGUCAAGG
# B2: ENSMUSG00000058297.300|Spock2 (ssRNA)
# RNA: GGGAGUUCUACAGUCCGACGAUCGCUUCGAUAUCCGCAUGCUAAGGGCCACCCUGAUGCCCAGGAAGAGUGAGGGCAGCCCCCUGUGUGGUGGAAGAGGCUGGGCAGCUAGCUACUGGGGACCUUGUGCUGAGGCUUCCAGGACAAAGCCCCAGUCUGGCUCUCCCCCAGCCUCUCAGGGGCACUGGCUGGUCACAUCCACUGAGUAUUGAUCGGUUGGACUUUAGGGAAGAGCCUCCUCCUUCCCAUUCCUUUCUGCCACCCUGGAAUGGCCACCUUAAUCGUCAUCUCCUCGGGGGGAAUACUCUUGCGGUCGCACUAGUGUGGAAUUCUCGGGUGUCAAGG
# B3: ENSMUSG00000031028.551|Tub (ssRNA)
# RNA: GGGAGUUCUACAGUCCGACGAUCGCUUCGAUAUCCGCAUGCUACCUGGUUUCCCUUCUCAGCAGUCCUGGCCUCCCCUUCUCUGUAUUCCUUGCCCCAGCUACGAUAUCCUCAUGGGAUUUCAGGAUGCCAGGUGCCAUCAAAGCAUGCUUUUUUGUGGUGCCUAGCACUGUGACUGGGGCCCAACUGCCCUGCAGAGUUGGGACCUUGCACUGCCCUAGACCCUGGCUUUAGAUCUGCUUCAGUCUCCAGAACAGGCUAUGGGAUAGAUUUUUCUUUCAGUUUAUGGCCACCUGCCCAAAUUCUCUUGCGGUCGCACUAGUGUGGAAUUCUCGGGUGUCAAGG
# B4: ENSMUSG00000028439.8|Fam219a|14:18;220:226 (ssRNA)
# RNA: GGGAGUUCUACAGUCCGACGAUCGCUUCGAUAUCCGCAUGCUAAACCCCACCUGCAACACAUGUCAGGCCACUUCCUCCACCGCCUGCCACAUUCAGUAGUGGGCGGGGUCGCCGCGGUGCACGGGGCGCUGACCUGGGCCCGGUGGGAUGCAGCAGGAGAGACCCCUACCCUGCUGGUCCACUGGUCCCCAGCCCCGCGCCUCUUAGAGCCGCCAACCUCGUAACAGUCAUUGCUUCCUCCUAUGGUAGGACGUGUACCUCACACACAUCAAGGAGCCGGAGAAACCAAAACCGGGUCUGUCCUCUUGCGGUCGCACUAGUGUGGAAUUCUCGGGUGUCAAGG
# B5: ENSMUSG00000034801.23|Sos2 (ssRNA)
# RNA: GGGAGUUCUACAGUCCGACGAUCGCUUCGAUAUCCGCAUGCUAGAUUCCACGCAGCUGUCACUUGCUCAGCUCCAGUCACAGCAGCCUUGCUCAUCUUCCAGCUCCUCCUGUCCCACCAAGGCAGAAUUCAAGCCCUCUCUUACCAAAGCUGCCACCAAAGACUUACAAACGGGAGCUUUCCCACCCGCCACUGUAUAGACUGCCUCUGCUGGAAAAUGCAGAAACUCCUCAAUGACCUUGGCCAUAUGUAGUCAUUGACACUGGAAUAGUAUUUGUAAAGGUUUUUAAUUUAUUCAAAAAGACUCUUGCGGUCGCACUAGUGUGGAAUUCUCGGGUGUCAAGG
# B6: ENSMUSG00000028439.139|Fam219a (ssRNA)
# RNA: GGGAGUUCUACAGUCCGACGAUCGCUUCGAUAUCCGCAUGCUAUCUGCCUCAUCCCCACACCGCCCUGCCACCCCCAGUCUUCUGUCUAUUGGUUCCAGGCUGGAAGCAAGAGAUAAGGCUGGCCUCCUGUGCCCCAUUGCCAUUUCACCCUAGCUCAAAGUCCAGGAGCCAGGCUUCCAGAAAGGCUCUUCAAGAGCAAGCUUAAGGAAAUACAGUGAGCCAAGUGGCUGUAUGAUAUGGUAUGGUAUGGUAUGGUAUGGUAUGGUAUGGUAUGCACAUGUGUGUGCAUGUGUGUGUGCCUGCUCUUGCGGUCGCACUAGUGUGGAAUUCUCGGGUGUCAAGG
# B7: ENSMUSG00000028439.146|Fam219a (ssRNA)
# RNA: GGGAGUUCUACAGUCCGACGAUCGCUUCGAUAUCCGCAUGCUAUCUAUUGGUUCCAGGCUGGAAGCAAGAGAUAAGGCUGGCCUCCUGUGCCCCAUUGCCAUUUCACCCUAGCUCAAAGUCCAGGAGCCAGGCUUCCAGAAAGGCUCUUCAAGAGCAAGCUUAAGGAAAUACAGUGAGCCAAGUGGCUGUAUGAUAUGGUAUGGUAUGGUAUGGUAUGGUAUGGUAUGGUAUGCACAUGUGUGUGCAUGUGUGUGUGCCUGUGUGUGUGCGUGUGCGUGUGUGUAUGUGUGUGCGUGUGUGUGCUCUUGCGGUCGCACUAGUGUGGAAUUCUCGGGUGUCAAGG
# B8: ENSMUSG00000028439.143|Fam219a (ssRNA)
# RNA: GGGAGUUCUACAGUCCGACGAUCGCUUCGAUAUCCGCAUGCUAGCCACCCCCAGUCUUCUGUCUAUUGGUUCCAGGCUGGAAGCAAGAGAUAAGGCUGGCCUCCUGUGCCCCAUUGCCAUUUCACCCUAGCUCAAAGUCCAGGAGCCAGGCUUCCAGAAAGGCUCUUCAAGAGCAAGCUUAAGGAAAUACAGUGAGCCAAGUGGCUGUAUGAUAUGGUAUGGUAUGGUAUGGUAUGGUAUGGUAUGGUAUGCACAUGUGUGUGCAUGUGUGUGUGCCUGUGUGUGUGCGUGUGCGUGUGUGUACUCUUGCGGUCGCACUAGUGUGGAAUUCUCGGGUGUCAAGG
# B9: ENSMUSG00000028439.142|Fam219a (ssRNA)
# RNA: GGGAGUUCUACAGUCCGACGAUCGCUUCGAUAUCCGCAUGCUACGCCCUGCCACCCCCAGUCUUCUGUCUAUUGGUUCCAGGCUGGAAGCAAGAGAUAAGGCUGGCCUCCUGUGCCCCAUUGCCAUUUCACCCUAGCUCAAAGUCCAGGAGCCAGGCUUCCAGAAAGGCUCUUCAAGAGCAAGCUUAAGGAAAUACAGUGAGCCAAGUGGCUGUAUGAUAUGGUAUGGUAUGGUAUGGUAUGGUAUGGUAUGGUAUGCACAUGUGUGUGCAUGUGUGUGUGCCUGUGUGUGUGCGUGUGCGUGCUCUUGCGGUCGCACUAGUGUGGAAUUCUCGGGUGUCAAGG
# B10: ENSMUSG00000028439.145|Fam219a (ssRNA)
# RNA: GGGAGUUCUACAGUCCGACGAUCGCUUCGAUAUCCGCAUGCUACUUCUGUCUAUUGGUUCCAGGCUGGAAGCAAGAGAUAAGGCUGGCCUCCUGUGCCCCAUUGCCAUUUCACCCUAGCUCAAAGUCCAGGAGCCAGGCUUCCAGAAAGGCUCUUCAAGAGCAAGCUUAAGGAAAUACAGUGAGCCAAGUGGCUGUAUGAUAUGGUAUGGUAUGGUAUGGUAUGGUAUGGUAUGGUAUGCACAUGUGUGUGCAUGUGUGUGUGCCUGUGUGUGUGCGUGUGCGUGUGUGUAUGUGUGUGCGUGCUCUUGCGGUCGCACUAGUGUGGAAUUCUCGGGUGUCAAGG
# B11: ENSMUSG00000028439.144|Fam219a (ssRNA)
# RNA: GGGAGUUCUACAGUCCGACGAUCGCUUCGAUAUCCGCAUGCUACCCAGUCUUCUGUCUAUUGGUUCCAGGCUGGAAGCAAGAGAUAAGGCUGGCCUCCUGUGCCCCAUUGCCAUUUCACCCUAGCUCAAAGUCCAGGAGCCAGGCUUCCAGAAAGGCUCUUCAAGAGCAAGCUUAAGGAAAUACAGUGAGCCAAGUGGCUGUAUGAUAUGGUAUGGUAUGGUAUGGUAUGGUAUGGUAUGGUAUGCACAUGUGUGUGCAUGUGUGUGUGCCUGUGUGUGUGCGUGUGCGUGUGUGUAUGUGUGCUCUUGCGGUCGCACUAGUGUGGAAUUCUCGGGUGUCAAGG
# B12: ENSMUSG00000004113.108|Cacna1b|97:101;113:118;234:238 (ssRNA)
# RNA: GGGAGUUCUACAGUCCGACGAUCGCUUCGAUAUCCGCAUGCUAGGACCCAGCAAAUCCAAAUCCUAUGUCAUGGCCUCCAGCAUCCAGGGUGGGUCCUUGGGACUUUUCUUAGGAGGGACUUUCUGAGCCUCGUGGAGACACACGUUUGUCCAAAACACACGCAUGGGAGAUAGGGUACCCCUGAAAGCAAGGAAAGGAGCCCAGCUGUGGCCUGGUAGCACCUGCCGGCACCAGUGAUCUCACGUCUCUUGUGGUCUUGGAGUCAAAUAGCACAUCAUACUAGAGAUGCGCUCAAGGGCCUGCUCUUGCGGUCGCACUAGUGUGGAAUUCUCGGGUGUCAAGG
# B13: ENSMUSG00000042529.323|Kcnj12 (ssRNA)
# RNA: GGGAGUUCUACAGUCCGACGAUCGCUUCGAUAUCCGCAUGCUAGAUGCUGUAUUUUCAAAUUCUCCUGCCCUCUUUUCCCCUUUUUCCCUGUAUUUAUUUAUUGCUUGUGCUAAAGACCAAACUAGCCGCCCCCUUUAGUGCACCCAAUGGAGGAAGCCACUGAGGGGGGAGCCGUGUGCCUGUGCCAGGCAGGAAAGCUUGGCCCCUGGGAAGUGUGUGAGAAGGAAAACCAGGGUGUGUGUGCACGCAUGUGCAGACGUGCUCACACGAUCGUCUCCCUGUGUGGGAAACUUGGUAUGCAGCUCUUGCGGUCGCACUAGUGUGGAAUUCUCGGGUGUCAAGG
# Target: TDP-43 (Homo sapiens, UniProt Q13148 1-414)
# Assay: RNA Bind-n-Seq with designed 260-mer pool; 25 mM Tris-HCl, 150 mM KCl, 3 mM MgCl2, BSA (printed 500 mg/mL), 20 units/mL SUPERase IN; pH not stated; 500 nM RNA pool, 1 h, 4 C; TDP-43 5, 50, 500 nM; high values mean tight binding
# Conditions: protein: recombinant; tags: SBP (GST cleaved off with PreScission; pGEX-GST-SBP)
# Outline: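 An in vitro-transcribed pool of 260-nt 3′ UTR oligos (500 nM) was incubated for 1 h at 4 °C with recombinant SBP-tagged TDP-43 at 5, 50 or 500 nM held on streptavidin beads. The buffer contained 25 mM Tris-HCl, 150 mM KCl, 3 mM MgCl2, BSA and SUPERase IN. Biotin-eluted bound RNA was sequenced, and binding, R, is each oligo's normalized read abundance in the bound sample over that in input.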
# TDP-43, sequence (Q13148 whole entry): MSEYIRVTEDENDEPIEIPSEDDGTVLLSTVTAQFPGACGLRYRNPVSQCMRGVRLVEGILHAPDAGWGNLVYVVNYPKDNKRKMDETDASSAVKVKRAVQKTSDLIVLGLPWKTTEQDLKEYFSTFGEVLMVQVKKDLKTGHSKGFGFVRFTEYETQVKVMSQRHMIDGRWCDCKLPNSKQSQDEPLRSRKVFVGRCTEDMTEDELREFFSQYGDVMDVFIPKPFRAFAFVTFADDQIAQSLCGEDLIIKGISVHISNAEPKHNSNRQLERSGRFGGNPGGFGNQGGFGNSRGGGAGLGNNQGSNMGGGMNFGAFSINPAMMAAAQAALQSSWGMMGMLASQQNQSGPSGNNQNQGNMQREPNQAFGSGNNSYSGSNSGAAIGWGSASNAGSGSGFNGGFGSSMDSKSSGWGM
row,Binder,binding signal
1,B1,2.02 R (bound/input frequency ratio)
2,B2,0.798 R (bound/input frequency ratio)
3,B3,0.798 R (bound/input frequency ratio)
4,B4,0.367 R (bound/input frequency ratio)
5,B5,0.462 R (bound/input frequency ratio)
6,B6,2.12 R (bound/input frequency ratio)
7,B7,7.87 R (bound/input frequency ratio)
8,B8,5.96 R (bound/input frequency ratio)
9,B9,4.5 R (bound/input frequency ratio)
10,B10,8.23 R (bound/input frequency ratio)
11,B11,6.06 R (bound/input frequency ratio)
12,B12,0.293 R (bound/input frequency ratio)
13,B13,2.13 R (bound/input frequency ratio)
